According to PubChem BioAssay (NCI):
This is part of a sample that, as a whole, favours compounds with a hit. Of some 83,000 tested, about 20% had one in any assay.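 The test compound was applied at a single concentration to cells in 96-well plates for 48 hours, and percent growth was recorded.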 Active and inactive are the calls of the source. How the source made its calls: active means growth percent below 10; inactive means the rest.

Each compound was assayed on HL-60(TB) leukemia (assay: NCI-60 one-dose screen, 48 h (100 = growth as untreated, 0 = no growth, -100 = all killed)). Conditions: 10 µM unless noted.

Which growth does the source give for `O=C1c2ccccc2C(=O)c2c1oc1oc3c(c(=O)c21)c(=O)n(-c1ccccc1)c1ccccc31` here?
The growth was 7.05% (active).

For `COc1cccc(-c2nc3sccn3c2-c2ccnc(NCCCNS(=O)(=O)c3ccc(F)cc3)n2)c1`, which growth is on record?
Its growth is 12.1% (inactive).

Which growth does the source give for `Cc1cc(O)c2c(c1)C1OC(=O)CCCCCN1C1=C2C(=O)c2cccc(OC3CC(O)C(O)C(C)O3)c2C1=O` (stereo not given) here?
Its growth is 79.2% (inactive).

For `Fc1cc(-c2nnc3sc(-c4ccc(Cl)cc4)nn23)c(Cl)cc1Cl`, which growth is on record?
Its growth is 26.9% (inactive).

With `CCCCCCCCCCCC[n+]1ccccc1` (tested in a mixture with another compound) as the compound, how does the growth read?
The growth was -77.6% (active).

Which growth does the source give for `CCCCCCCSc1ccc(C(=O)O)cc1` here?
The growth was 98.6% (inactive).

For `COc1ccc(-c2cs/c(=N\N=C\c3ccc(O)cc3O)n2/N=C/c2ccc(O)cc2O)cc1`, which growth is on record?
Its growth is -32.6% (active).

Which growth does the source give for `COc1cc(C2CC(=O)Nc3c2c(C)nn3-c2nc3ccccc3[nH]2)cc2c1OCC(=O)N2` (stereo not given) here?
The growth was 77.4% (inactive).

For `CCN(CC)Cc1cc(Nc2c3ccc(Cl)cc3nc3c(C)cccc23)ccc1O`, which growth is on record?
The growth was -19.7% (active).

Which growth does the source give for `C[C@@]1(N2C(=O)OC[C@@H]2c2ccccc2)C(=O)N([C@H](CC(=O)N2CCC(N3CCCCC3)CC2)C(=O)NCc2cccc(C(F)(F)F)c2)[C@@H]1/C=C/c1ccccc1` here?
Its growth is 81% (inactive).

For `O=C(/C=C/c1ccccc1)n1c(-c2ccc(Cl)cc2)nc2ccccc21`, which growth is on record?
Its growth is -3.97% (active).

How did the growth turn out when `O=C1C=C(OCC=C(C(F)(F)F)C(F)(F)F)c2ccccc2C1=O` was run?
The growth was -30% (active).

For `COC(=O)Cc1nc(C#N)c(N(C)C)o1`, which growth is on record?
Its growth is 99.5% (inactive).

How did the growth turn out when `CCn1cc(C(=O)O)c(=O)c2cc(F)c(N3CCN(S(=O)(=O)c4cccc5ccccc45)CC3)cc21` was run?
The growth was -46.2% (active).

With `Cn1cc(-c2csc(-c3cn(C)c4ncccc34)n2)c2cc(F)cnc21` as the compound, how does the growth read?
The growth was 86.4% (inactive).

For `CCCCCCC(C(=O)OCC)(C(=O)OCC)C1CCCCCC1`, which growth is on record?
Its growth is 106% (inactive).

`O=C1CC(=O)N(c2ccccc2)O1` was tested. Which growth did it give?
The growth was 103% (inactive).

`CCCCc1nc(Cl)c(C2CC(c3ccc(Cl)cc3)=NN2c2cc(Cl)cc(Cl)c2)[nH]1` (stereo not given) was tested. Which growth did it give?
Its growth is 35.4% (inactive).

How did the growth turn out when `NC(=O)c1c(Nc2ccccc2)nn2cc(-c3nc4ccccc4s3)c(N)nc12` was run?
The growth was 101% (inactive).

`COc1ccc(/C=C(\C#N)c2ccc(OC)cc2)cc1` was tested. Which growth did it give?
The growth was 50.9% (inactive).

How did the growth turn out when `O=C1/C(=C\c2cccn2Cc2ccc(Cl)cc2)c2ccccc2N1c1c(Cl)cccc1Cl` was run?
The growth was 79.7% (inactive).

With `COC(=O)C(C)Oc1ccc(OC#N)cc1` (stereo not given) as the compound, how does the growth read?
The growth was 46.1% (inactive).

`CN1CCN(CC(=O)Nc2ccc3ncnc(Nc4ccc(Oc5cccc(C(F)(F)F)c5)c(Cl)c4)c3c2)CC1` was tested. Which growth did it give?
The growth was -35.7% (active).

`COC(=O)c1cc2oc(/C=C3/SC(=S)N(N)C3=O)cc2n1Cc1ccccc1` was tested. Which growth did it give?
The growth was 53.7% (inactive).

How did the growth turn out when `O=S(=O)(NCCNc1nccc(-c2c(-c3ccc(F)c(O)c3)nc3sccn23)n1)c1ccc(Cl)cc1` was run?
The growth was -26.9% (active).

`Cc1nc2ccccc2c(/C=C/c2ccc(F)cc2)c1C(N)=O` was tested. Which growth did it give?
Its growth is 81.1% (inactive).

How did the growth turn out when `CCC(c1ccc(OC)cc1)C(CC)c1ccc(O)c(CN2CCN(C)CC2)c1` (stereo not given) was run?
Its growth is 55.3% (inactive).

How did the growth turn out when `Nc1ccn(Cc2nnc(CCC(=O)c3nc4ccccc4[nH]3)o2)c(=O)n1` was run?
Its growth is 80.5% (inactive).

For `CN1CCN(CCNC(=O)c2cccc(CN3c4cccc5c4C(=Cc4cccnc43)N(C)C5=O)c2)CC1`, which growth is on record?
The growth was -6.25% (active).

How did the growth turn out when `CN1CCN(C(=O)/C=C/c2ccc([N+](=O)[O-])o2)CC1` was run?
Its growth is 66.2% (inactive).

`CCN(CC)CCCCNc1c2ccc(Cl)cc2nc2ccc(OC)cc12` was tested. Which growth did it give?
Its growth is -34.8% (active).

For `Fc1ccc(Cn2cc(CSc3nc4ccccc4o3)nn2)cc1`, which growth is on record?
The growth was 104% (inactive).

For `Nc1nonc1-c1nc2ccccc2n1CC(=O)Nc1ccc2c(c1)COC2=O`, which growth is on record?
Its growth is 100% (inactive).

For `CC(=O)OC1Oc2cc(C)c(C)cc2-c2oc(=O)c(-c3cc4ccc(N(C)C)cc4oc3=O)cc21` (stereo not given), which growth is on record?
The growth was 25.6% (inactive).

Which growth does the source give for `COc1cc(C2=NN(C(C)=O)C(c3cc(OC)c(OC)c(OC)c3)C2)ccc1O` (stereo not given) here?
Its growth is -37.6% (active).

Which growth does the source give for `O=C(Cc1ccccc1)Nc1nnc(NC2CCN(c3nnc(NC(=O)Cc4ccccc4)s3)CC2)s1` here?
The growth was 96.7% (inactive).

`O=S(=O)(NCCNc1nccc(-c2c(-c3ccc(F)c(O)c3)nc3sccn23)n1)c1ccc(F)cc1` was tested. Which growth did it give?
The growth was 12.7% (inactive).

`Cc1ccc(Cl)cc1NC(=O)CCl` was tested. Which growth did it give?
Its growth is 33% (inactive).

For `Cn1cc(-c2ccc3ncc(-c4ccc(CC(=O)Nc5cc(C(C)(C)C)nn5C)cc4)cc3c2)cn1`, which growth is on record?
The growth was -36.7% [30 µM] (active).

With `COc1ccc2c(c1)CCCC21C(=O)Nc2c(Cl)cccc21` (stereo not given) as the compound, how does the growth read?
The growth was 33.9% (inactive).
